Source: PubChem
mcGAS MS inh: inhibitors of Mus musculus cyclic GMP-AMP synthase, initial high-throughput assay, cell-free, RapidFire MS | Q8C6L5 | recombinant mouse cGAS, cGAMP by RapidFire MS | inhibition, % at 12.5 µM | 0.18% of 130,000 active;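 active = inhibition of cGAS enzyme activity at or above 60%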;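 also: enzyme stimulated by 45 bp dsDNA with ATP and GTP substrates; cGAMP share of summed cGAMP plus half ATP and half GTP signals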
Target sequence (Q8C6L5 whole entry, looked up): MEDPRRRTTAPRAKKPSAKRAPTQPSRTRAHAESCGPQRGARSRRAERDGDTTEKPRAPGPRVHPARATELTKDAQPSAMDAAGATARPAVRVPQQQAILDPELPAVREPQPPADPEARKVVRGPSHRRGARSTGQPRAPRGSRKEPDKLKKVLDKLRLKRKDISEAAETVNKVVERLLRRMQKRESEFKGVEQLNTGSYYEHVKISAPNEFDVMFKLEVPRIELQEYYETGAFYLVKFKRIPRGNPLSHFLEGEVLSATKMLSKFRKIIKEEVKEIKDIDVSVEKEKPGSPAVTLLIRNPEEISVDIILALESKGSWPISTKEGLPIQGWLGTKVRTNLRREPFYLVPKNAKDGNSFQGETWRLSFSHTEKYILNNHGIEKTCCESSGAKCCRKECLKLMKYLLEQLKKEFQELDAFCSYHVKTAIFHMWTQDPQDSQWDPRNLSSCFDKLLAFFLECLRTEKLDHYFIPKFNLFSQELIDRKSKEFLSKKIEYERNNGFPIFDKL
The depositor's hits bear a star; ! = not active in a repeat. Only a selection was taken, and hits are over-represented in it overall.

SMILES | mcGAS MS inh
CNS(=O)(=O)CCNCC(=O)NCc1ccccc1F | -5
CC(C)C(NS(=O)(=O)c1ccccc1)C(=O)N1CCN(c2ccccc2Cl)CC1 (stereo not drawn) | -10
Cc1nn(C)c(C)c1-c1cc(C(=O)N2C[C@@H]3[C@H](C2)[C@H]2CC[C@@H]3O2)n(C)n1 | 5
Cc1ccccc1CC(C)(C)NC(=O)NCCn1ccnc1 | -5
C/C(=C1\C(=O)N(c2nc3ccccc3s2)N=C1C(F)(F)F)N1CCN(c2ccccc2)CC1 | 66*
Cc1cc(C=C2C(=O)NC(=S)NC2=O)c(C)n1CC(F)(F)F | 74*
COc1ccc(-c2ccc(C(=O)N3CCCC3)o2)c2cccnc12 | 86*
CCOC(=O)c1nn(-c2ccccc2)c(=O)cc1OS(=O)(=O)c1cccs1 | 1
CN1CCN(C)C(CNC(=O)C2CC2c2ccc(Cl)c(Cl)c2)C1 (stereo not drawn) | -4
CN(C)c1nc2nonc2nc1NC1CCC1 | -4
O=C(CC1c2ccccc2CCc2ccccc21)NCC1COCCO1 (stereo not drawn) | -4
CC(=O)NCC(OC(=O)c1ccoc1)c1ccccc1 (stereo not drawn) | -1
CC(C)C1CN(C(=O)Cn2cncn2)CCC(=O)N1CC1CC1 (stereo not drawn) | -6
CCOC(=O)NC(=S)NN(C)c1nc(C)cnc1C | -4
CN(C)S(=O)(=O)c1cccc2c(S(=O)(=O)N(C)C)cccc12 | -10
COc1ccc2cc(CNC(=O)NC(C)c3ccc(F)c(F)c3)ccc2c1 (stereo not drawn) | 2
CC(C)C(NC(=O)/C=C/C(=O)N(C)C1CCCCC1)c1ccccc1 (stereo not drawn) | -2
CC(C)c1ccc(S(=O)(=O)NC2CCS(=O)(=O)C2)cc1 (stereo not drawn) | -5
O=C(c1ccco1)N1CCN(C(=O)c2ccc(Br)o2)CC1 | -5
C[N+](C)(C)CCCCCC[N+](C)(C)C | -8
Cn1ccc2c(cnc3nc(-c4cccnc4)nn32)c1=O | -11
O=C(CN1c2cccc3cccc(c23)S1(=O)=O)c1c[nH]c2ccccc12 | 87*
C/C(=N/OC(=O)c1ccccc1C)c1ccc(Cl)cc1Cl | -2
NC(=O)CC(N)=S | 92*
CCN1C(=CC=Cc2sc3ccccc3[n+]2CC)Sc2ccccc21 | 70*
SMILES | mcGAS MS inh
O=S1(=O)c2cccc3cccc(c23)N1Cc1cccc2ccccc12 | -11
Cc1nn(C)c(Cl)c1C(=O)NCc1cccc(CN(C)C(C)C)c1 | -7
CCN(CC)CCNC(=O)c1cc(N2CCCCCC2)ccn1 | -19
CCC(C)n1c(C)cn2c3c(=O)[nH]c(=O)n(C)c3nc12 (stereo not drawn) | -4
CCn1cc(C(=O)O)c(=O)c2cnc(N3CCCC3)nc21 | 78*
N#Cc1cccc(N/N=C2\CCn3cccc32)c1 | -7
O=c1c(O[C@@H]2O[C@H](CO)[C@H](O)[C@H](O)[C@H]2O)c(-c2ccc(O)c(O)c2)oc2cc(O)cc(O)c12 | 10
NC(=O)c1cccc(CSCc2nnc(Cc3ccccc3)o2)c1 | -25
O=C(Nc1ccc2c(c1)CN(C(=O)c1n[nH]c3c1CCC3)CC2)c1ccccn1 | -6
COc1ccc2c(CC(=O)OCn3nnc4ccccc4c3=O)coc2c1 | -3
CCCNC(=O)c1nnc2n1CCN(C(=O)Cc1ccccc1)C2 | 6
COc1ccc(CNCc2ccccc2Cn2cccn2)c(Cl)c1 | 83*
O=C(O)c1ccc(NC(=O)c2ccc(F)cc2Cl)s1 | -3
COc1ccc(S(=O)C(C)c2ncc(C(C)(C)C)o2)cc1OC (stereo not drawn) | 68*
N#Cc1c(N)oc2c3c(c(O)cc12)C(=O)c1ccccc1C3=O | 68*
N#Cc1cccnc1NCc1ccc(N2CCCC2)nc1 | -8
CCN(CC)CCCC(C)Nc1c2ccc(Cl)cc2nc2ccc(OC)cc12 (stereo not drawn) | 68*!
CC(C)C(NC(=O)CS(C)(=O)=O)c1ccccn1 (stereo not drawn) | -24
CCN(CC)CCCN1C(=O)C2C3C=CC(C3)C2C1=O (stereo not drawn) | -2
O=C(c1ccc(N2CC(O)C2)nc1)N1CCCN(c2ncccn2)CC1 | 80*
CCOc1cc(C2=NN(c3ccc(C)cc3)C(=O)CC2)ccc1O | 8
CC(=O)Nc1nc2nc(C)c(C)c(=O)n2[nH]1 | -12
CCS(=O)(=O)N1CCCC(C(=O)Oc2cccnc2)C1 (stereo not drawn) | -3
CCN1C(=O)C(=Cc2cc(C)n(CC(F)(F)F)c2C)SC1=S | -11
CCCCNc1cc(=O)n(-c2ccccc2C)nc1C(=O)OCC | -7
SMILES | mcGAS MS inh
N[n+]1cnn(CC(=O)c2ccc(Br)cc2Br)c1 | 83*
CC1Sc2ccccc2N(Cc2ccc(F)c(Cl)c2)C1=O (stereo not drawn) | 24
CN(C)C(CNc1ncnc2c1c(Br)nn2C)C1CC1 (stereo not drawn) | 1
O=C(O)c1ccc(Cl)s1 | 22
Cc1cc(NC(=O)CSc2nnc(C3CC3)n2C2CC2)no1 | -9
O=C(CCCc1ccc(Cl)cc1)N1CCC2(CCOCC2)CC1 | 2
CC(Oc1cccc(Cl)c1)C(=O)N1CCOC(COCc2ccc(F)cc2Cl)C1 (stereo not drawn) | -5
Cc1ccc(NS(=O)(=O)c2c(C)c(C)c(C)c(C)c2C)c(C)c1O | -2
Cc1nc2sccn2c1CN(C)C(=O)c1ccc2c(c1)CCCC(=O)N2 | 1
CSCc1nc2ccccc2n1CC(=O)NC1CC(=O)N(C2CC2c2ccccc2)C1 (stereo not drawn) | 5
O=C(COc1ccc(-n2cnnn2)cc1)Nc1cccc(Br)c1 | -1
COc1ccc2cc(CN3CCCN(c4ccncc4)CC3)c(=O)[nH]c2c1 | 60*
Cc1c(Cl)cccc1NC(=O)C(C)N1CCCC(C2OCCO2)C1 (stereo not drawn) | -18
O=c1c(O[C@@H]2O[C@H](CO)[C@@H](O)[C@H](O)[C@H]2O)c(-c2ccc(O)c(O)c2)oc2cc(O)cc(O)c12 | 11
CN(Cc1cc(C2CC2)n[nH]1)C(=O)c1cnn2ccn(C)c12 | -4
CC1C(c2ccc(Cl)cc2)=[N+]([O-])C(C)(c2ccccc2)N1O (stereo not drawn) | -8
COc1ccc(C2=C(C)N([O-])C(C)(C)[N+]2=O)cc1 | -7
O=C1C=CC(=O)N1c1ccccc1 | -6
COc1cccc2c1C(=O)c1c(O)c3c(c(O)c1C2=O)C[C@@](O)(C(=O)CO)C[C@@H]3O[C@H]1C[C@H](N)[C@@H](O)[C@H](C)O1 | 98*!
COCCNC(C)=CC(=O)C(F)(F)F | -15
N#Cc1ccc(/C=C2\SCCc3ccccc3C2=O)cc1 | 7
CCOc1cc(/C=c2\sc3nc4cc(Br)cnc4n3c2=O)ccc1O | -21
CCN(C(=O)c1ccc(Oc2ccccc2)o1)C1CCS(=O)(=O)C1 (stereo not drawn) | -6
C/C(=N/Nc1nc(Cl)c(C#N)c(Cl)c1Cl)c1ccc(N)cc1 | 39
COc1cc(/C=N\Nc2ncnc3nc[nH]c23)cc(Br)c1O | 3
SMILES | mcGAS MS inh
CC(CC#N)Sc1ccccc1NC(=O)C1CC(=O)N(CC2CC2)C1 (stereo not drawn) | 66*
O=C(O)c1sc(Br)c(I)c1I | 78*
Cc1ccc2c(N)cccc2n1 | -4
CCOC(=O)c1[nH]nc2c1CC/C2=C\c1ccccc1 | 1
O=C(CNC(=O)c1ccoc1)Nc1nncs1 | 3
CS(=O)(=O)c1nnnn1-c1ccccc1Cl | 21
CCSc1nc(CC(=O)NCC2(CO)CCOCC2)cs1 | -16
CN(Cc1ccc(-c2nc(-c3ccncc3)cc(=O)[nH]2)cc1)Cc1ccoc1 | -19
CC(CNc1ccccn1)CC1(C)OCCO1 (stereo not drawn) | 3
